Compound activity: PubChem, NMMLSC
In the library only some 1.2% were active in any assay of this set; here they are far more common.
GSH fluor = compound fluorescence on glutathione beads, profiling panel, artefact control, biophysical, 488/530 nm, flow cytometry | actives 0.25% (n = 190,000) | fluorescence (KMESF) at 10 µM | GSH beads flow cytometry, compound fluorescence 488/530 nm; stronger effect = higher value; in the data active means fluorescence above about 89;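 further: glutathione beads carrying GST-tagged Bcl family fusion proteins plus one bare bead set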
RGS16-Gao = modulators of RGS16 binding to Galphao, primary screen, biochemical, human proteins, multiplexed bead flow cytometry; Regulator of G-protein signaling 16 (Homo sapiens) + Guanine nucleotide-binding protein …; binding response (% of control), % at 10 µM; actives 0.38% (n = 220,000); bead-based flow cytometry RGS16-Galphao binding, fluorescence; actives lie on both sides;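 further: Galphao activated by GDP with aluminum fluoride before binding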
Target sequence (O15492 whole entry, looked up): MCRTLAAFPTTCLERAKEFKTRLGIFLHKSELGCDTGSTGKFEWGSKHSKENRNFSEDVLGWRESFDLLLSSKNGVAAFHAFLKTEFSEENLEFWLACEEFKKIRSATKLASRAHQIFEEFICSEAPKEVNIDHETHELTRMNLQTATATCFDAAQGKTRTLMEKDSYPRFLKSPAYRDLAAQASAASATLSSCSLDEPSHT
Target sequence (P09471 whole entry, looked up): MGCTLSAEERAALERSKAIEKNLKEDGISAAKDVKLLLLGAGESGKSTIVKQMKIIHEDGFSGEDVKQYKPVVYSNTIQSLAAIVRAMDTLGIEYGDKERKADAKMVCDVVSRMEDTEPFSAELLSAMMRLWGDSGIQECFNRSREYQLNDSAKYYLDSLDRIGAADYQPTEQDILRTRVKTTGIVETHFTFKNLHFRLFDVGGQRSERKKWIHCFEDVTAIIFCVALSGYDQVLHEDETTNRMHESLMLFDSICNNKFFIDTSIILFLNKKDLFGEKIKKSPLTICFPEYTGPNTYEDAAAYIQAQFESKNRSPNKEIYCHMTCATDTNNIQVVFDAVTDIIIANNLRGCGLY
RGS4-Gao reg = modulators of RGS4 binding to Galphao, primary screen, biochemical, multiplexed bead flow cytometry; actives lie on both sides; binding response (% of control), % at 10 µM; actives 0.33% (n = 220,000); AID 1415, 2008; in the data active means binding response below about 49% or above about 150%; inactive means in between;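 further: fluorescent Galphao activated with aluminum fluoride binding bead-coupled RGS4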
RGS7-Gao reg = RGS7-Galphao binding modulators, primary screen, biochemical, multiplexed bead flow cytometry; binding response (% of control), % at 10 µM; Guanine nucleotide-binding protein G(o) subunit alpha (Homo sapiens), P09471; actives 0.35% (n = 220,000); actives lie on both sides; in the data active means binding response below about 49% or above about 150%; inconclusive means no clear call, values can overlap the other calls; inactive means in between;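 further: fluorescent Galphao held in activated GDP-AlF4 state binding bead-coupled RGS7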
RGS8-Gao reg = RGS8-Galphao binding modulators, primary screen, biochemical, multiplexed bead flow cytometry. Guanine nucleotide-binding protein G(o) subunit alpha (Homo sapiens), P09471. actives lie on both sides. response (percent of control binding), % at 10 µM. actives 0.34% (n = 220,000); in the data active means response below about 60% or above about 140%; inactive means in between;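 further: Galphao activated as the GDP aluminium fluoride complex binding bead-coupled RGS8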
Avidin fluor = green autofluorescence of compounds with avidin beads – biophysical, 488/530 nm, flow cytometry, artefact control, profiling panel; compound fluorescence 488/530 nm; stronger effect = higher value; fluorescence (KMESF) at 10 µM; actives 0.38% (n = 220,000); AID 1775, 2009; in the data active means fluorescence above about 47
RGS-Gao = modulators of RGS–Galpha-o binding, primary screen, biochemical, multiplexed beads, flow cytometry, RGS4/7/8/16/19. shares compounds with RGS16-Gao. multiplexed bead flow cytometry. RGS4–Galpha-o binding response, % at 10 µM. actives 99% (n = 1,600);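 further: fluorescently labeled Galpha-o bound to GDP with aluminium fluoride binding biotinylated RGS beads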
Biotin-avidin = disruption of biotin probe capture by avidin, counter-screen for RGS protein interaction modulators, biochemical, flow cytometry, bead-based; streptavidin beads, fluorescein-biotin binding; 1,700 tested, under 10 active; inhibition, % at 10 µM; shares compounds with RGS16-Gao;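 active means inhibition above 50%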;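 further: median green fluorescence of gated singlet beads compared with DMSO control wells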
RGS8-Gao single = RGS8-Galphao binding modulators, confirmation, biochemical, multiplexed bead flow cytometry, single concentration. AID 1836, 2009. actives 3% (n = 1,700). binding response (% of control), % at 10 µM. shares compounds with RGS16-Gao. bead-based flow cytometry RGS8-Galphao binding, fluorescence; actives lie on both sides; in the data active means binding response below about 72% or above about 130%; inactive means in between;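 further: Galphao activated as GDP AlF4 complex before binding bead RGS8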
RGS7-Gao confirm = RGS7-Galphao binding modulators, confirmation, biochemical, multiplexed bead flow cytometry, single concentration | bead-based flow cytometry RGS7-Galphao binding; actives lie on both sides | shares compounds with RGS16-Gao | response (percent of control binding), % at 10 µM | actives 7.8% (n = 1,700); in the data active means response below about 75% or above about 130%; inactive means in between;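 further: fluorescent Galphao activated with GDP and aluminum fluoride binding bead-coupled RGS7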
RGS16-Gao single = modulators of RGS16-Galphao protein binding, confirmation, biochemical, single concentration, multiplexed bead flow cytometry. shares compounds with RGS16-Gao. bead-based flow cytometry; actives lie on both sides. response (% of control binding), % at 10 µM. actives 4% (n = 1,700); in the data active means response below about 74% or above about 130%; inactive means in between;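 further: Galphao activated as the GDP aluminium fluoride complex binding bead-coupled RGS16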
RGS4-Gao confirm = modulators of RGS4-Galphao protein binding, confirmation, biochemical, single concentration, multiplexed bead flow cytometry | shares compounds with RGS16-Gao | actives 4% (n = 1,700) | actives lie on both sides | binding response (% of control), % at 10 µM; in the data active means binding response below about 74% or above about 130%; inactive means in between
RGS19-Gao conf = regulators of RGS19-Galphao binding, confirmation, biochemical, single point, multiplexed bead flow cytometry; shares compounds with RGS16-Gao; bead-based flow cytometry RGS19-Galphao binding; actives lie on both sides; response (percent of control binding), % at 10 µM; actives 5% (n = 1,700); AID 1841, 2009; in the data active means response below about 50% or above about 160%; inactive means in between
Of the large screens only hits and unclear results are named; the others gave an inactive call (follow-up assays come after a bar, where shown); [ ] = another dose, or the depositor's remark. Unless noted, how the calls were made is not given here.

Cc1nc(-c2nc(-c3c(C(=O)NNC(=O)Nc4ccccc4)noc3C)cs2)cs1	RGS7-Gao reg inconclusive (no result: GSH fluor)
Cc1oc(-c2ccc(Cl)cc2)nc1CSCC(=O)NCCCN1CCOCC1	RGS16-Gao 228[activator], RGS4-Gao reg 187[activator], RGS7-Gao reg 164[activator] | Biotin-avidin inactive | RGS8-Gao single inactive | RGS7-Gao confirm inactive | RGS16-Gao single inactive | RGS4-Gao confirm inactive | RGS19-Gao conf inactive
N#C/C(=C\c1ccc(Cl)cc1)c1nc2ncccc2[nH]1	RGS16-Gao -40 | RGS-Gao 89
O=C(c1ccco1)N1CCCN(Cc2nc(Cc3ccccc3)no2)CC1	none
Cc1cc(Cl)ccc1N=c1ssnc1Cl	RGS16-Gao 18.9 | RGS-Gao 83.4 | Biotin-avidin inactive | RGS8-Gao single inactive | RGS7-Gao confirm inactive | RGS16-Gao single inactive | RGS4-Gao confirm inactive | RGS19-Gao conf inactive
CC(=O)Nc1ccc(N2C(=O)c3ccc(C(=O)Nc4nnc(SCc5ccc(F)cc5)s4)cc3C2=O)cc1	none
COc1cc(-c2nnc(-c3ccccc3)o2)cc(OC)c1OC	none (no result: RGS16-Gao, RGS4-Gao reg, RGS7-Gao reg, RGS8-Gao reg, Avidin fluor)
Cc1ccc2c(c1)cc(CN(Cc1ccco1)C(=O)COc1ccccc1)c1nnnn12	RGS7-Gao reg 158.6[activator], Avidin fluor 102 | RGS-Gao 125.8 | Biotin-avidin inactive | RGS8-Gao single inactive | RGS7-Gao confirm inactive | RGS16-Gao single inactive | RGS4-Gao confirm inactive | RGS19-Gao conf inactive
O=C(CSc1nnc2scc(-c3ccccc3)n12)Nc1nsc(-c2ccccc2)n1	none
CCn1c(C(=O)N2CCCC(C(=O)O)C2)cc2sccc21 (configuration not stated)	RGS16-Gao 24 | RGS-Gao 93 | Biotin-avidin inactive | RGS8-Gao single inactive | RGS7-Gao confirm inactive | RGS16-Gao single inactive | RGS4-Gao confirm inactive | RGS19-Gao conf inactive
